Compounds with a hit are over-represented: about 3.4% of the library has one in this group of screens.
HSP90 refold inh: blocks HSP90-mediated luciferase refolding in reticulocyte lysate. Rabbit reticulocyte lysate, luciferase refolding luminescence, 3 h. 290,000 compounds, 0.91% hits. inhibition, % at 5.6 µM;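 active = inhibition above the screen-wide mean plus 3 SD, computed separately per campaign, cut at about 16% in these data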;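 also: 0% = DMSO wells and 100% = 60 µM geldanamycin wells; inhibitors lower the luminescence because luciferase stays unfolded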
AI-2 QS modul: modulators of Vibrio harveyi AI-2 quorum sensing system; Vibrio harveyi JMH597 AI-2 luminescence/OD600 ratio, 9 h; stronger effect = lower value; strain lacks LuxN and CqsS sensors; 0 = neutral-control median; activity change, % at 7.5 µM; 300,000 compounds, 0.4% hits; AID 2094; in the data active = activity change below about -75%, passing the limit was not always enough;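 also: luminescence divided by OD600 gain over 9 h not by final OD600 alone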
PG9 binder: small molecules binding HIV-1 gp120 antibody PG9 | 360,000 compounds, 0.43% hits | TR-FRET gp120-PG9 antibody binding | inhibition, % at 6.7 µM; in the data active = inhibition above about 8.5%
GAA850 FXN act: frataxin GAA850 promoter activation | activation, % at 6 µM | AID 540364 | HEK293 lucGAA850 FXN promoter luciferase reporter, 24 h; percent of 10 µM SAHA response | 360,000 compounds, 0.56% hits;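 active = activation above the average of all compounds screened plus 3 SD, cutoff fixed separately per campaign, cut at about 7.5% in these data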;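 also: 0% = DMSO wells and 100% = 10 µM SAHA wells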
HSF1 inh: HSF1 inhibition. NIH3T3-HGL HSE-luciferase, MG132-induced, luminescence 8 h; stronger effect = lower value. activity change, negative = inhibition, % at 7.5 µM (by protocol). 300,000 compounds, 0.77% hits;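 active = more than half of replicate wells show activity change below -50%, luminescence cut by over half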;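 also: luciferase reports HSF-1 transcriptional activity via heat shock element; 0% = median of DMSO wells and -100% = zero luminescence signal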
SMARCA2 act: activators of SMARCA2 function; MG213 cells, MMTV-luciferase reporter, dexamethasone, overnight; activation, % at 9.1 µM; 370,000 compounds, 1% hits; in the data active = activation above about 7.8%;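 also: 0% = vehicle wells and 100% = reference activator wells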
HSP90 confirm: confirmation of HSP90 inhibitors. shares compounds with HSP90 refold inh. rabbit reticulocyte lysate, luciferase refolding luminescence, 3 h. inhibition, % at 5.9 µM. 2,300 compounds, 64% hits; in the data active = inhibition above about 18%;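 also: 0% = vehicle wells and 100% = reference inhibitor wells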
luciferase ctr: firefly luciferase inhibition, HSP90 counter-screen. 2,300 compounds, 48% hits. purified native firefly luciferase, luminescence. inhibition, % at 5.9 µM. shares compounds with HSP90 refold inh;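 active = inhibition above the mean inhibition of all tested sample wells plus 3 SD, cut at about 10% in these data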;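 also: 0% = DMSO with luciferase and 100% = wells lacking luciferase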
Target sequence (P08659 whole entry, looked up): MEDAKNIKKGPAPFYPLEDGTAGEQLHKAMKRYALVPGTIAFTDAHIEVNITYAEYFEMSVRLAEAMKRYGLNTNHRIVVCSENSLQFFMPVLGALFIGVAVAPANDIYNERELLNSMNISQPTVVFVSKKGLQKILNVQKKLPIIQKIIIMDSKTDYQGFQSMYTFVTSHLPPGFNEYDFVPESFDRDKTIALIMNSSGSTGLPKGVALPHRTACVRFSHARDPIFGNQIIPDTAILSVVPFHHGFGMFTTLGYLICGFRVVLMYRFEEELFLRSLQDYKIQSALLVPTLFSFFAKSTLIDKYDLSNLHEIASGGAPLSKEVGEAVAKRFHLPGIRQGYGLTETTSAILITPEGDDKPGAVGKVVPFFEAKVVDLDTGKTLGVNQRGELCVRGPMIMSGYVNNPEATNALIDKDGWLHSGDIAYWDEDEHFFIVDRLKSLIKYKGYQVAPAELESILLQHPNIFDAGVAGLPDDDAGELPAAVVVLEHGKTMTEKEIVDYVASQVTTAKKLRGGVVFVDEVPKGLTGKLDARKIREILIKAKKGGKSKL
Active calls of the source: *; x = no result shown; ! = not confirmed by another sample.

SMILES	HSP90 refold inh	AI-2 QS modul	PG9 binder	GAA850 FXN act	HSF1 inh	SMARCA2 act	HSP90 confirm	luciferase ctr
CSc1nc2ccc(NC(=O)c3ccccn3)cc2s1	40.5*	15.5	-1.6	-0.3	14.9	6.4	62.0*	57.1*
CCOC(=O)c1ccc2[nH]c3c(c2c1)CCCC3C(=O)OCC (stereo unspecified)	-0.4	-4.4	-1.7	-1.0	-0.8	0.6	x	x
O=C1CCC(c2ccccc2)=NN1	-1.2	9.1	-0.1	0.8	-5.8	4.0	x	x
COc1ccc(N=C2C(=Nc3ccc(OC)cc3)N(c3ccc(OC)cc3)C(=S)N2C(=O)c2ccc(OC)cc2)cc1	0.3	37.6	-2.2	-0.3	23.7	1.2	x	x
Cc1noc(C)c1C(=O)N1CCC(n2nnc3ncccc32)CC1	x	x	x	x	x	-1.5	x	x
CCN(CC)P(=O)(Nc1ccc([N+](=O)[O-])cc1)c1c(C)nn(CCC#N)c1NC(=O)c1ccc(Cl)cc1 (stereo unspecified)	57.4*	-15.1	-1.1	-4.0	4.6	-1.6	14.2	-7.9
C#CCOCCOCCOCCNc1nc(N2CCN(C(=O)[C@H](Cc3cc4ccccc4[nH]3)n3cc([C@@H](N)CC(C)C)nn3)CC2)nc(N2CCN(C(=O)[C@H](Cc3cc4ccccc4[nH]3)n3cc([C@@H](N)CC(C)C)nn3)CC2)n1	20.4*	15.3	x	1.7	-2.1	x	18.2*	-9.8
CCN(CC)c1ccc(NC(=O)CSc2nnc(SCc3ccc(Cl)cc3)s2)cc1	x	x	x	x	x	-5.3	x	x
O=C(Nc1ccc(N2CCCC(O)C2)cc1)c1snc2c(=O)[nH]cnc12 (stereo unspecified)	18.6*	0.2	-7.1	4.9	2.8	-0.7	15.1	-3.9
CCCCNC(=S)N1CCN(CC)CC1	52.6*	21.3	-1.1	2.0	5.7	-1.9	-0.1	-3.3
O=C(c1cccc(Br)c1)N1CCN(C(=O)N2CCOCC2)CC1	-3.9	6.9	-0.8	1.4	-2.8	1.2	x	x
COc1ccc(OC)c(NC(=O)c2[nH]c(C)c(C(C)=O)c2C)c1	27.0*	-2.4	-1.1	2.2	9.0	4.5	-1.6	-4.4
CC1Cc2cc(/C(O)=C3/C(=O)C(=O)N(CCCn4ccnc4)C3c3ccco3)ccc2O1 (stereo unspecified)	41.7*	14.3	-0.4	-5.7	x	2.4	40.3*	39.0*
C=CCn1c(NS(=O)(=O)c2ccccc2)c(S(=O)(=O)c2ccc(C)cc2)c2nc3ccccc3nc21	21.8*	11.1	-2.3	-0.9	-6.6	-0.5	52.4*	-1.1
CC(=O)c1c(C)[nH]c(C(=O)OCCOc2ccccc2)c1C	34.0*	3.6	-0.2	0.9	8.4	-3.2	54.9*	57.0*
COc1ccc(C(=O)OCCN2CCN(C3CN(Cc4cn(Cc5cccc(F)c5)nn4)S(=O)(=O)C3)CC2)cc1OC (stereo unspecified)	x	x	x	x	x	-1.6	x	x
Cc1cccc(C)c1-n1nnnc1C(c1ccnc2ccccc12)N(C)Cc1ccc(Cl)c(Cl)c1 (stereo unspecified)	x	x	0.2	x	x	-1.6	x	x
COc1ccc(/C=N/Nc2nnc(C)n2N)cc1OC	18.7*	21.1	-3.4	-0.2	26.6	-5.4	1.2	-7.4
Clc1ccccc1-c1nc(-c2ccncc2)no1	0.8	9.9	-0.3	4.5	24.4	5.5	x	x
COC(=O)c1ccc2nc(-c3ccc(C)cc3)c(Cc3ccccc3)n2c1	x	x	-0.1	x	x	2.1	x	x
CCOC(=O)c1sc(N)c(C#N)c1CSc1nc2ccc(C)cc2[nH]1	18.4*	17.9	-1.4	0.7	10.0	-0.5	0.4	-4.9
O=C(Nc1cccc2nsnc12)c1ccc(-c2cccc(Cl)c2)o1	17.5*	x	1.0	4.2	x	1.3	1.6	-9.5
O=C(OCCCN1CCC2(CCCCC2)C1=O)c1ccccc1	x	x	x	x	x	-2.3	x	x
Cc1ccc(-c2nnc(SCC(=O)c3ccc(O)c(O)c3)n2-c2ccc(Cl)cc2)cc1	x	x	x	x	x	-3.7	x	x
O=C1c2ccccc2/C(=C\c2ccc(O[C@@H]3CCCCO3)cc2)N1c1ccccc1	x	x	-1.1	x	x	2.8	x	x
SMILES	HSP90 refold inh	AI-2 QS modul	PG9 binder	GAA850 FXN act	HSF1 inh	SMARCA2 act	HSP90 confirm	luciferase ctr
Cc1ccc(NC(=O)COc2coc(CN3CCc4ccccc4C3)cc2=O)c(C)c1	x	15.2	1.1	0.2	3.2	-3.2	x	x
O=C(NCCc1cccs1)c1ccc(Cl)cc1	18.9*	3.5	-0.3	2.0	15.8	0.0	44.8*	40.7*
COc1ccc(-c2cc(NC=O)c3ncc(-c4cc(OC)c(OC)c(OC)c4)n3c2)cc1	x	x	-2.0	3.0	x	1.4	x	x
CCN(CC)c1ccc(SS(=O)(=O)O)cc1	24.8*!	14.6	-2.2	-0.9	-8.4	0.8	69.2*	-9.4
O=C(Nc1nc2c(Cl)cccc2s1)c1ccc([N+](=O)[O-])o1	0.4	16.0	-1.8	-0.2	7.8	-2.2	x	x
CCOc1ccc(C(=O)O/N=C(\N)c2ccccn2)cc1	82.3*	25.5	0.3	-9.6	-79.6*	-6.6	81.7*	91.2*
CN=CC1=C(O)c2ccccc2C1=O	0.7	5.6	-0.9	1.4	0.3	-3.0	x	x
N#CC1c2ccccc2C=CN1C(=O)N(c1ccccc1)c1ccccc1 (stereo unspecified)	x	x	0.9	-1.7	x	-5.1	x	x
COC(=O)[C@H]1[C@H]2C[C@@H]3c4[nH]c5cc(OC)ccc5c4CCN3C[C@H]2C[C@@H](OC(=O)/C=C/c2cc(OC)c(OC)c(OC)c2)[C@@H]1OC	x	x	-0.3	-5.6	x	1.8	x	x
C[C@@H]1CN([C@H](C)CO)C(=O)c2cc(NS(=O)(=O)c3ccccc3)ccc2O[C@@H](C)CCCCO[C@@H]1CN(C)Cc1ccc(Cl)c(Cl)c1	x	x	-0.8	x	x	-3.5	x	x
CCOc1ccc(OCc2ccc(C(=O)N3CCCCC3)o2)cc1	23.4*	-3.5	1.2	2.7	2.6	-1.6	13.0	-25.6
Nc1ccc2nc(-c3ccc(Cl)cc3)[nH]c2c1	x	14.7	0.9	4.0	18.6	2.5	x	x
O=[N+]([O-])c1ccc(Nc2ccc(F)cc2)nc1	-1.7	27.1	4.0	5.2	-2.0	-1.4	x	x
N#Cc1ccccc1Cn1c(=O)n(-c2ccc(CC(=O)NCc3ccco3)cc2)c(=O)c2sccc21	-1.7	20.6	2.5	-0.2	4.2	-4.6	x	x
COC(=O)[C@]12C[C@H](CC(=O)NCc3ccc(OC)c(OC)c3)C(=O)N(CCC3=CCCCC3)C1=C[C@H](C(C)(C)C)O[C@@H]2C	x	x	-0.2	x	x	-5.8	x	x
O=C(Cc1ccc(NC(=O)C2CCCN(C(=O)c3ccccc3)C2)cc1)Nc1cccc(C(=O)N2CCCC2)c1 (stereo unspecified)	x	x	-1.8	x	x	-2.5	x	x
CC(=O)N1CCc2cc(S(=O)(=O)NCCC(=O)NCc3ccccc3)ccc21	x	x	x	x	x	-3.6	x	x
O=C1Nc2cnc(Cl)nc2Nc2ccc(Cl)cc21	x	x	0.0	x	x	-2.3	x	x
CC(C)C1C(=O)N(Cc2cn(Cc3ccco3)nn2)CCS(=O)(=O)N1Cc1ccc(-c2ccc(F)cc2)cc1 (stereo unspecified)	x	x	0.9	-0.2	x	-7.9	x	x
Cc1ccccc1NC(=S)Nc1cccc2cnccc12	73.3*	-1.4	-1.2	0.6	11.8	-5.2	-2.8	-6.8
COc1ccc(CN2CN3Cc4cc(OC)ccc4C3CS2(=O)=O)cc1 (stereo unspecified)	x	x	x	x	x	-0.7	x	x
O=C(CSc1ncccc1C(=O)O)c1ccc2ccccc2c1	95.5*	54.1	-1.2	-0.9	9.3	-0.5	92.9*	-9.9
